Compound activity (PubChem BioAssay)
HT1080-NT tox – qHTS for induction of synthetic lethality in tumor cells producing 2HG: qHTS for the HT-1080-NT fibrosarcoma cell line. HT-1080-NT fibrosarcoma viability, CellTiter-Glo ATP luminescence, 48 h. Potency, µM (series often up to 46.1 µM), hits mostly cytotoxic. 1.6% of 360,000 active. AID 686970, 2013;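 also: NT is the 2HG producing partner of a matched IDH1 knockdown line; nearly all actives have a fitted effect of over 55% in size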
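Viability by CellTiter-Glo luminescence after 48 h compound exposure at 37C of HT-1080-NT cells (750/well, RPMI, 5% FBS). % activity scaled between DMSO wells and medium-only wells, then curve-fitted and categorized by curve class.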
DT40 TDP1 no CPT – qHTS for Inhibitors of human tyrosyl-DNA phosphodiesterase 1 (TDP1): qHTS in cells in absence of CPT | DT40 Tdp1-/- hTDP1 cells, no CPT, ATP luminescence, 48 h | Potency, µM (doses to about 46.2 µM), usual class: inhibitors | 15% of 420,000 active; also: nearly all actives have a fitted effect of over 55% in size
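A cellular qHTS used chicken DT40 cells lacking endogenous Tdp1 but carrying stably transfected human TDP1. Compounds were applied without camptothecin, and cell growth kinetics were judged by ATP-dependent luminescence after ≥48 hr.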
IL1B secr inh – qHTS for Inhibitors of Inflammasome Signaling: IL-1-beta AlphaLISA Primary Screen. THP-1 LPS/ATP IL-1B secretion, AlphaLISA, 16 h; hits give low values. activity change, % at 57.5 µM. 4.7% of 360,000 active. AID 743279, 2014; in the data active = activity change below about -50%; inconclusive = mostly about -30% to -49%
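THP-1 cells pretreated 1 hr with compounds (up to 57.5 uM final), then stimulated with LPS (250 ng/mL final) plus ATP (1.25 mM final); secreted IL-1B measured by AlphaLISA after 16 hr, decreased signal indicating inhibition.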
TDP1 cell CPT – qHTS for Inhibitors of human tyrosyl-DNA phosphodiesterase 1 (TDP1): qHTS in cells in presence of CPT | chicken DT40 Tdp1-/-;hTDP1 cells + 20 nM CPT, ATP luminescence, 48 h | Potency, µM (series often up to 46.2 µM), most hits filed as inhibitors | 12% of 420,000 active | AID 686979, 2013; also: nearly all actives have a fitted effect of over 55% in size
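Chicken DT40 Tdp1-/- cells complemented with human TDP1, 400 cells/well, exposed to compounds plus 20 nM camptothecin for at least 48 h at 37 C; viability read as ATP content by CellTiter-Glo luminescence.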
HT1080 IDH1KD tx – qHTS for induction of synthetic lethality in tumor cells producing 2HG: qHTS for the HT-1080-IDH1KD cell line; 2% of 360,000 active; Potency, µM (series often up to 46.1 µM), usual class: cytotoxic; HT-1080 IDH1 knockdown viability, ATP luminescence, 48 h
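Using the IDH1-knockdown HT-1080 line run in the same batch and compound series as the NT line, viability after 48 h at 37 °C was determined by CellTiter-Glo luminescence and expressed as % activity.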
Hits are given with their value. Rows were chosen to be rich in hits. Some 19% of all compounds tested hit in one or more screens of this group. Unless noted, calls follow the shape of the dose curve; as a rule, active = well fitted curve in the direction sought with a large enough effect; inconclusive = small, poorly fitted or top-dose-only effect, or another doubt; inactive = no such curve, though single readings can be large; an effect the other way counts as inactive or inconclusive.

Screening O=C(CC(=O)Nc1ccccc1[N+](=O)[O-])Nc1ccccc1[N+](=O)[O-] returned HT1080-NT tox inactive, DT40 TDP1 no CPT inactive, IL1B secr inh -64.2, TDP1 cell CPT inactive and HT1080 IDH1KD tx inactive.
Screening O=C(NCC1CCCO1)C(=O)N/N=C/c1c(F)cccc1Cl (stereo not drawn) returned HT1080-NT tox inactive, DT40 TDP1 no CPT inactive, IL1B secr inh inactive, TDP1 cell CPT inactive and HT1080 IDH1KD tx inactive.
For Cc1ccc2c(c1)N(CCC(=O)NC1CCCCC1C)C(=O)CO2 (stereo not drawn) the results were HT1080-NT tox inactive, DT40 TDP1 no CPT inactive, IL1B secr inh inactive, TDP1 cell CPT inactive and HT1080 IDH1KD tx inactive.
CCn1c(C)nc2cc(NS(=O)(=O)c3ccccc3)cc(C(=O)N3C[C@@H](C)O[C@@H](C)C3)c21 was read as DT40 TDP1 no CPT inactive and TDP1 cell CPT inactive.
O=C(CCN1C(=O)/C(=C\c2ccc(F)cc2)SC1=S)Nc1ccccc1 was read as HT1080-NT tox inactive, DT40 TDP1 no CPT inactive, IL1B secr inh inactive, TDP1 cell CPT inactive and HT1080 IDH1KD tx inactive.
Screening O=C(CCc1nnc(-c2ccc3c(c2)OCO3)o1)NCCc1ccccc1F returned HT1080-NT tox inactive, DT40 TDP1 no CPT inconclusive, IL1B secr inh inactive, TDP1 cell CPT 16.4µM and HT1080 IDH1KD tx inconclusive.
For COC(=O)C(CC(C)C)N(Cc1cc(OC)cc(OC)c1)S(=O)(=O)c1ccccc1Br (stereo not drawn) the results were HT1080-NT tox inactive, DT40 TDP1 no CPT inconclusive, IL1B secr inh inactive, TDP1 cell CPT inconclusive and HT1080 IDH1KD tx inactive.
For CCC[n+]1c(/C=C/c2c(OC)cc(OC)cc2OC)ccc2ccccc21 the results were DT40 TDP1 no CPT 0.089µM and TDP1 cell CPT 0.11µM.
Screening Cc1ccccc1Cn1c(SCc2ccc(C(=O)NC3CCCCC3)cc2)nc2ccncc21 returned DT40 TDP1 no CPT inconclusive and TDP1 cell CPT 23µM.
COCc1cccc(-c2csc(C(O)c3ccc(F)c(OC)c3)n2)c1 (stereo not drawn) was read as HT1080-NT tox inactive, DT40 TDP1 no CPT 21µM, IL1B secr inh inactive, TDP1 cell CPT 8.2µM and HT1080 IDH1KD tx inactive.
COc1ccc(Cc2nc(-c3ccc(Cl)cc3)no2)cc1 was read as HT1080-NT tox inactive, DT40 TDP1 no CPT inactive, IL1B secr inh inactive, TDP1 cell CPT inactive and HT1080 IDH1KD tx inactive.
Screening O=C(OCC(O)C(O)C(O)COC(=O)c1ccccc1)c1ccccc1 (stereo not drawn) returned HT1080-NT tox inactive, DT40 TDP1 no CPT inactive, IL1B secr inh inactive, TDP1 cell CPT inactive and HT1080 IDH1KD tx inactive.
Screening CC(=O)c1ccc(NS(=O)(=O)c2cccc(C(=O)Nc3ccccc3C(=O)O)c2)cc1 returned HT1080-NT tox inactive, DT40 TDP1 no CPT inconclusive, IL1B secr inh inactive, TDP1 cell CPT inactive and HT1080 IDH1KD tx inactive.
Cc1occc1-c1nnc(SCC(=O)c2c(N)n(C3CC3)c(=O)[nH]c2=O)n1C was read as HT1080-NT tox inactive, DT40 TDP1 no CPT inactive, IL1B secr inh inactive, TDP1 cell CPT inactive and HT1080 IDH1KD tx inactive.
`O=C(Cc1ccc(-c2ccccc2)cc1)Nc1ncccc1O` gave HT1080-NT tox inactive, DT40 TDP1 no CPT inactive, IL1B secr inh inactive, TDP1 cell CPT inactive and HT1080 IDH1KD tx inactive.
Screening CCOC(=O)c1cc(-c2ccccc2)n(-c2cccc(C(=O)Nc3cccc(C)c3)c2)c1C returned DT40 TDP1 no CPT 23µM and TDP1 cell CPT inconclusive.
`Cc1ccc(C(C(=O)NC2CCCCC2)N(C(=O)CCCC(=O)Nc2ccccn2)c2ccc3c(c2)OCCO3)cc1` (stereo not drawn) gave HT1080-NT tox inactive, DT40 TDP1 no CPT inactive, IL1B secr inh inconclusive, TDP1 cell CPT inactive and HT1080 IDH1KD tx inactive.
`COc1ccc(OCc2cc(C(=O)NC(C)Cc3cccnc3)no2)c(Cl)c1` (stereo not drawn) gave HT1080-NT tox inactive, DT40 TDP1 no CPT 23µM, IL1B secr inh inactive, TDP1 cell CPT inconclusive and HT1080 IDH1KD tx inactive.
`O=C(CN1CCCc2ccccc21)N/N=C/c1ccc(O)cc1O` gave HT1080-NT tox inconclusive, DT40 TDP1 no CPT 16.4µM, IL1B secr inh inactive, TDP1 cell CPT inconclusive and HT1080 IDH1KD tx inconclusive.
CCOc1cc(/C=C2\C(=O)N(c3ccc(C(N)=O)cc3)N=C2C)ccc1OC(=O)c1cccs1 was read as HT1080-NT tox inconclusive, DT40 TDP1 no CPT 23µM, IL1B secr inh inactive, TDP1 cell CPT 15µM and HT1080 IDH1KD tx inactive.
CCN1C(=O)[C@@H]2[C@@H](c3ccc(SC4CCCCC4)cc3)N3CCCC[C@@]3(C(=O)OC)[C@@H]2C1=O was read as HT1080-NT tox inactive, DT40 TDP1 no CPT inconclusive, IL1B secr inh inactive, TDP1 cell CPT inconclusive and HT1080 IDH1KD tx inactive.
`CN(C)CCNc1c2c(nc3nnnn13)CCCC2` gave HT1080-NT tox inactive, DT40 TDP1 no CPT inactive, IL1B secr inh inactive, TDP1 cell CPT inactive and HT1080 IDH1KD tx inactive.
For CCN(CC)CCOC(=O)c1ccc(NC(=O)CCCN2C(=O)S/C(=C/c3ccc(OC)cc3)C2=S)cc1 the results were HT1080-NT tox inconclusive, DT40 TDP1 no CPT 20.6µM, IL1B secr inh -69.0, TDP1 cell CPT inconclusive and HT1080 IDH1KD tx 11.6µM.
Screening O=C(NCCc1csc(-c2cccnc2)n1)c1ccc(Br)o1 returned HT1080-NT tox inactive, DT40 TDP1 no CPT 18.4µM, IL1B secr inh inactive, TDP1 cell CPT inconclusive and HT1080 IDH1KD tx inactive.
CCCCNC(=O)C[C@@H]1C[C@@]2(C(=O)OCC)CCCC=C2N(Cc2ccco2)C1=O was read as HT1080-NT tox inactive, DT40 TDP1 no CPT inconclusive, IL1B secr inh inactive, TDP1 cell CPT inconclusive and HT1080 IDH1KD tx inactive.
Screening Cc1cccc(OCC(O)CN2CC3(C)CC2CC(C)(C)C3)c1 (stereo not drawn) returned HT1080-NT tox inactive, DT40 TDP1 no CPT inactive, IL1B secr inh inactive, TDP1 cell CPT inconclusive and HT1080 IDH1KD tx inactive.
`O=C(NC1CCCCC1)C(c1ccc(F)cc1)N(Cc1ccccc1)C(=O)CN1C(=O)c2ccccc2S1(=O)=O` (stereo not drawn) gave HT1080-NT tox inactive, DT40 TDP1 no CPT 21µM, IL1B secr inh inactive, TDP1 cell CPT 21µM and HT1080 IDH1KD tx inactive.
Screening Cc1ccc(C(=O)NCCSCc2ccc(Cl)cc2Cl)cc1[N+](=O)[O-] returned HT1080-NT tox inactive, DT40 TDP1 no CPT inconclusive, IL1B secr inh -58, TDP1 cell CPT inactive and HT1080 IDH1KD tx inactive.
NC(=O)c1ncn([C@@H]2O[C@H](CNC(=O)[C@H](N)CSCc3ccccc3)[C@@H](O)[C@H]2O)n1 was read as HT1080-NT tox inactive, DT40 TDP1 no CPT inactive, IL1B secr inh inactive, TDP1 cell CPT inactive and HT1080 IDH1KD tx inactive.
